{"source": "PubChem BioAssay"}
{"biological_target": "Calmodulin-1 (Homo sapiens) (UniProt P0DP23)", "test": "small molecules binding Ca-loaded calmodulin-1 – biochemical, small-molecule microarray, Cy5-labelled CALM1, plus calcium, artefact control for SMM control-protein annotation, profiling panel (AID 1112);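 further: score merges spot fluorescence with signal to noise from triplicate slides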", "details": "Cy5-CALM1 binding fluorescence, higher = more signal"}
{"smiles": "[N-]=[N+]=Nc1ccccc1[C@H]1OC(c2ccc(OCCCO)cc2)=N[C@@]1(CCS(=O)(=O)c1ccccc1)C(=O)O", "composite z-score": 0.373}
{"smiles": "CC=CC(O)C1C=CC2C(=O)N(c3ccccc3)C(=O)C2N1Nc1ccc(C(C)C)cc1", "note": "(centres undefined)", "composite z-score": 0.138}
{"smiles": "COc1cccc(C(=O)O[C@H]2CC[C@]3(C)C4=C(CCC3C2(C)C)[C@]2(C)CC[C@H]([C@H](C)CCCC(C)C)[C@@]2(C)CC4)c1", "note": "(some centres undefined)", "composite z-score": -0.441}
{"smiles": "CC(=O)NCCCC[C@@H]1NC(=O)[C@H]2C[C@@H](C(=O)NCCCCCC[N+](C)(C)C)[C@@H](c3cccc(OCCO)c3)N2C1=O", "composite z-score": -0.34}
{"smiles": "CC(C)c1ccc(NN2C(C(O)c3cccc(O)c3)C=CC3C(=O)N(c4ccccc4)C(=O)C32)cc1", "note": "(centres undefined)", "composite z-score": 0.904}
{"smiles": "O=C(CS)NCCCCCCNC(=O)[C@H]1C[C@H]2C(=O)N3CCC[C@H]3C(=O)N2[C@H]1c1cccc(OCCO)c1", "composite z-score": 0.0685}
{"smiles": "C=C(C(=O)CC[C@H](OC(C)=O)c1ccc(OCCO)cc1)C(C)C", "composite z-score": -1.39}
{"system": "not listed separately", "test": "probe aWnt5a binding to arrayed compounds – biochemical, biotinylated probe, 635/667 nm fluorescence, primary screen (AID 1113);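 further: score merges 667 nm fluorescence intensity with signal-to-noise per printed feature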", "details": "small-molecule microarray, higher = more signal"}
{"smiles": "COCCOC(=O)N1C(=O)[C@@]2(c3cc(C#CCC(C(=O)OC)C(=O)OC)ccc31)[C@H](C(=O)N1CCCCCCC1)[C@H]1C(=O)O[C@H](c3ccccc3)[C@H](c3ccccc3)N1[C@@H]2c1ccc(OCCO)cc1", "composite z-score": 1.21}
{"smiles": "C=C(CCCC)/C(=C/C[C@H](OC(C)=O)c1ccc(CO)o1)c1cnc2ccccc2c1", "composite z-score": -0.0478}
{"smiles": "[N-]=[N+]=NCc1ccccc1[C@@H]1OC(c2ccc(OCCCO)cc2)=N[C@]1(Cc1ccccc1)C(=O)N1CCCCC1", "composite z-score": 0.0136}
{"smiles": "C=CCNC(=O)[C@@H]1[C@H]2C(=O)O[C@H](c3ccccc3)[C@H](c3ccccc3)N2[C@H](c2ccc(OCCO)cc2)[C@@]12C(=O)Nc1ccccc12", "composite z-score": -0.0179}
{"smiles": "O=C1OCCC=C[C@H]2OC34C=CCN(Cc5ccccc5)C(=O)[C@H]3N(CCCCCO)C(=O)[C@@H]4C12", "note": "(some centres undefined)", "composite z-score": -0.091}
{"smiles": "COc1ccccc1CN1C(=O)c2ccccc2[C@@H](C(=O)NCCN2CCOCC2)[C@@H]1c1ccc(CO)cc1", "composite z-score": -0.185}
{"smiles": "CN1CCC(CCCO)=CC1c1ccc(CN2CCCC2)cc1", "note": "(centres undefined)", "composite z-score": 0.0215}
{"smiles": "COCCOC(=O)N1C(=O)[C@@]2(c3cc(C#CCCO)ccc31)[C@H](c1ccc(O)cc1)N1[C@H](c3ccccc3)[C@H](c3ccccc3)OC(=O)[C@H]1[C@@H]2C(N)=O", "composite z-score": -0.0118}
{"smiles": "C[C@]1(C(=O)NCc2ccccc2)c2ccccc2C(=O)N(Cc2ccc(OC(F)(F)F)cc2)[C@H]1c1ccc(CO)cc1", "composite z-score": -0.0882}
{"smiles": "COc1ccc([Si](C)(C)[C@@H]2[C@@H](CCn3cc([C@H](O)c4ccccc4)nn3)O[C@]3(C(=O)N(Cc4ccc(N5C(=O)c6cccc7cccc5c67)cc4)c4ccccc43)[C@H]2C)cc1", "composite z-score": -0.154}
{"smiles": "[N-]=[N+]=NCc1ccccc1C[C@@]1(C(=O)NCC(O)CO)N=C(c2ccc(OCCCO)cc2)O[C@@H]1c1ccccc1CN=[N+]=[N-]", "note": "(some centres undefined)", "composite z-score": 0.0219}
{"smiles": "C=CC[C@@H](OC(=O)Nc1ccc(OC)cc1)c1ccc(O)c2ccccc12", "composite z-score": -0.0006}
{"smiles": "CCOC(=O)C[C@H]1[C@H](OC(=O)c2ccccc2-c2ccccc2)[C@@H](NC(=O)c2ccc3ccccc3c2)c2cc(OCCCO)ccc2N1C(=O)c1ccc2ccccc2n1", "composite z-score": -0.0441}
{"smiles": "N#Cc1ccc(NN2C(C(O)c3ccc([N+](=O)[O-])cc3)C=CC3C(=O)N(c4ccccc4)C(=O)C32)cc1", "note": "(centres undefined)", "composite z-score": 0.119}
{"smiles": "[N-]=[N+]=NCc1ccccc1[C@@H]1OC(c2ccc(OCCCO)cc2)=N[C@]1(Cc1ccccc1N=[N+]=[N-])C(=O)NCc1ccccc1", "composite z-score": -0.138}
{"smiles": "CCOC(=O)C[C@H]1[C@H](OC(=O)c2ccc(-c3ccccc3)cc2)[C@@H](NC(=O)c2ccc3ccccc3c2)c2cc(OCCCO)ccc2N1C(=O)Cc1ccc(OC)cc1", "composite z-score": -0.001}
{"smiles": "CC(C)NC(=O)[C@@H]1c2ccccc2C(=O)N(Cc2ccccc2Cl)[C@H]1c1ccc(CO)cc1", "composite z-score": -0.13}
{"smiles": "CCCCC(CC)C(O)C1C=CC2C(=O)N(c3ccccc3)C(=O)C2N1Nc1ccccc1", "note": "(centres undefined)", "composite z-score": 0.173}
{"smiles": "CC(C)C[C@@H]1NC(=O)[C@H]2C[C@@H](C(=O)NCCCCCNC(=O)CS)[C@@H](c3cccc(OCCO)c3)N2C1=O", "composite z-score": -0.194}
{"smiles": "CCC[C@@H]1C=C(C(=O)O)[C@H](c2ccc(C)cc2)N1S(=O)(=O)c1ccc(C)cc1", "composite z-score": -0.0819}
{"smiles": "[N-]=[N+]=NCc1ccccc1[C@H]1OC(c2ccc(OCCCO)cc2)=N[C@@]1(CCS(=O)(=O)c1ccccc1)C(=O)N1CCOCC1", "composite z-score": 0.242}
{"smiles": "C=CC(COC(C)=O)NS(=O)(=O)c1ccc(Br)cc1", "note": "(centres undefined)", "composite z-score": 0.093}
